From PubChem BioAssay (NCI)
Compounds without any hit were thinned out: in the full panel of roughly 83,000, 20% have a hit.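 Each cell line was grown in a 96-well plate and treated with one concentration of compound for 48 hours. Values below 10 were considered active.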 A number with no mark means an inactive call. Calls of active or inactive are those of the source.

The compounds below were run on SF-539 CNS (assay: NCI-60 one-dose screen, 48 h (100 = growth as untreated, 0 = no growth, -100 = all killed)). Conditions: 10 µM unless noted.

In order of falling growth:
1. CCCC(=O)CC(C)=O.CCCC(=O)CC(C)=O.[Cu]  104%
2. COc1ccc(-n2c(C(O)c3ccccc3)nn(CN3CCOCC3)c2=S)cc1 (centres undefined)  102%
3. Cc1cc(Nc2ccc(OCc3ccccc3)cc2)nc2cc(O)ccc12  97.5%
4. CCOc1ccccc1CN1CCc2nc3cc(C(C)(C)C)[nH]n3c(=O)c2C1  93.7%
5. O=C(NC1CCN(Cc2ccccc2)CC1)c1cc(C(=O)NC2CCN(Cc3ccccc3)CC2)cc(C(=O)NC2CCN(Cc3ccccc3)CC2)c1  90.5%
6. O=C(NN1C(=O)CSC1c1ccc(Cl)cc1)c1[nH]c2ccc(F)cc2c1-c1ccccc1 (centres undefined)  78.8%
7. CCOC(=O)c1c2c(n3cccc(Cl)c13)C(=O)c1ncccc1C2=O  77.2%
8. CCOC(=O)c1c(Cl)c2c(n1Cc1ccccc1)-c1oncc1CCC2  74%
9. O=C(NC(=S)Nc1cccc(NC(=S)NC(=O)c2ccccc2)c1)c1ccccc1  70%
10. CSc1nc2c(c(=O)[nH]1)N=C1c3ccccc3C(=O)C1C(c1ccc(F)cc1)N2 (centres undefined)  68.7%
11. CSc1nc2c(c(=O)n1C)N=C1c3ccccc3C(=O)C1C(c1ccccc1)N2 (centres undefined)  68%
12. CC/C=C\C[C@H](O)C/C=C1/C(=O)C=C[C@@H]1C/C=C\CCCC(=O)OCCS(=O)(=O)c1ccccc1  59.9%
13. COc1ccc(OC)c(N(CCN2C(=O)c3ccccc3C2=O)C(=O)CCl)c1  23.1%

With `O=C(/C=C/c1ccccn1)c1ccc(OCc2nnc(-c3ccc(Cl)cc3)o2)cc1` the growth was -4.02% (active).
